Results reported in PubChem BioAssay AID743279 (National Center for Advancing Translational Sciences (NCATS), 2014).
The campaign covered roughly 360,000 compounds. About 17,000 (4.7%) were called active. Roughly 5% stayed inconclusive and do not appear here. For the sample, actives were picked, then their nearest neighbours and some compounds at random. A number with no mark means an inactive call. Rule as the data show it: active = activity change below about -50%; inconclusive = mostly about -30% to -49%; inactive = weaker than that.
% is scaled to controls: 0 for no effect and ±100 for the full control effect.

Assay: qHTS for Inhibitors of Inflammasome Signaling: IL-1-beta AlphaLISA Primary Screen
Details: THP-1 LPS/ATP IL-1B secretion, 16 h; at 57.5 µM, hits give low values
Description: Inflammasomes are a set of intracellular multi-protein complexes that enable autocatalytic activation of inflammatory caspases and drive the innate immune response to counter harmful agents. […] A qHTS assay, based on AlphaLISA technology, was developed to screen the Molecular Libraries Small Molecule Repository (MLSMR) to look for novel inflammasome inhibitors. The assay detects IL-1B using AlphaLISA anti-IL-1B acceptor and donor beads. A decreased emission signal, indicating reduced IL-1B secretion, is the desired outcome for this assay. NIH Chemical Genomics Center [NCGC] NIH Molecular Libraries Probe Centers Network [MLPCN] MLPCN Grant: MH095513 Assay Provider: Shyam Biswal Ph.D., Johns Hopkins University Immunity. 2012 Jul 27;37(1):85-95. PMID: 22819042 [2] Curr Pharm Des. 2012;18(16):2320-8. PMID: 22390695
Three microliters containing 3000 THP-1 cells were dispensed into the wells of solid, white, tissue culture treated Greiner 1,536-well plates. Library compounds and positive control, Glyburide, were pin-transferred (23 nL) by a Kalypsys pin-tool equipped with a 1,536-pin array, resulting in final compound concentration ranges of 2.5 nM to 57.5 uM. After 1 hr of cell culture incubation (37 °C, 5% CO2), 1 microL of 1 microg/mL lipopolysaccharide (250 ng/mL, final) and 5 mM ATP (1.25 mM, final) were added to stimulate the cells. After 16 hr of cell culture incubation with the compounds, 1.5 uL of anti-IL-1B acceptor beads (6 ug/mL, final) and biotinylated antibody (0.6 nM, final) were added to the plate, followed by a 1 hr incubation at ambient temperature. To detect the secreted IL-1B, 1.5 uL of AlphaLISA SA-Donor beads (24 ug/mL, final) were added, followed by 30 min of incubation in the dark at ambient temperature. The AlphaLISA signal was read by a PerkinElmer EnVision plate reader with an ultrasensitive luminescence detector and 1536 Plate HTS AlphaScreen aperture (excitation of 680nm and emission of 615nm).
`COC(=O)COc1ccc2c(c1C)O/C(=C\c1ccco1)C2=O` showed an activity change of -8.17%.
`O=C(COC(=O)c1ccc([N+](=O)[O-])cc1Cl)NC(=O)c1ccccc1` showed an activity change of 0.699%.
`O=S1(=O)CC(N2CCN(Cc3ccccc3F)CC2)CN1Cc1cn(Cc2ccccc2)nn1` (centres undefined) showed an activity change of 14%.
Molecule `COc1ccc(C(=O)NC(=S)N2CCCCC2c2cccnc2)cc1OC` (centres undefined) has an activity change of -16.3%.
With `CCCNC(=O)c1cc(C2CCCN(C(=O)c3ccc4c(c3)CCO4)C2)on1` (centres undefined) the activity change was 25.3%.
With `O=C(NC(=O)c1cc(OCC(F)(F)F)ccc1OCC(F)(F)F)Nc1ccccc1` the activity change was -63.5% (active).
For `CC(C)(O)C#Cc1ccc(CNC[C@H]2O[C@@H](n3cnc4c(=O)[nH]c(N)nc43)[C@H](O)[C@@H]2O)s1`, the activity change was 0%.
`COCCCNc1ccn2nc(-c3ccc(CC(C)C)cc3)cc2n1` showed an activity change of 47%.
Molecule `CCCCOC(=O)CCCc1ccc([N+](=O)[O-])cc1[N+](=O)[O-]` has an activity change of 17.5%.
For `CC(C)=CCCC1(C)C=Cc2c(ccc3c2[nH]c2cc(O)c(C)cc23)O1` (centres undefined), the activity change was -71.6% (active).
Work on `O=C(/C=C/[C@H]1O[C@@H](n2cnc3c(NC(=O)c4ccccc4)ncnc32)[C@H](O)[C@@H]1O)NCc1ccccc1` yielded an activity change of 1.22%.
`CCC(=O)Nc1ccc2c(c1)nc(CCN1CCN(c3ccccn3)CC1)n2C` showed an activity change of -3.98%.
With `Cc1ccc(SC(=O)COc2ccc(C)c(C)c2)cc1` the activity change was -70% (active).
In the case of `OC(COc1ccc2c(c1)CCC2)CN1CCN(c2cccc(Cl)c2)CC1` (centres undefined), the activity change is reported as -64.8% (active).
For `COc1cc(Br)cc(/C=N/c2ncn[nH]2)c1O`, the activity change was -55.5% (active).
With `C[C@@H]1CN([C@H](C)CO)C(=O)CCCn2nncc2CO[C@@H]1CN(C)C(=O)OCc1ccccc1` the activity change was -18.7%.
In the case of `Cc1cccc(S(=O)(=O)N(C)C[C@H]2OCc3cnnn3CCCC(=O)N([C@@H](C)CO)C[C@H]2C)c1`, the activity change is reported as 16.6%.
For `COCCNC(=S)N1CCN(C)CC1`, the activity change was 26.6%.
With `COc1cc(CC(=O)Nc2nc(-c3ccc(F)c(F)c3)cs2)cc(OC)c1OC` the activity change was -57% (active).
`O=C(N=C1SC2CS(=O)(=O)CC2N1Cc1ccccc1)c1ccccc1` (centres undefined) showed an activity change of -24.4%.
`Cc1ccc(S(=O)(=O)N2CCCCC2)cc1NC(=O)CCNC(=O)c1ccccc1Cl` showed an activity change of 10.9%.
With `CCOc1ccc(S(=O)(=O)NCCC(=O)NCC2CCCO2)cc1` (centres undefined) the activity change was 32.7%.
`CN(C)CCCOc1ccc(-c2ccc3nccn3c2)cn1` gave an activity change of -5.3%.
With `CC(C)(c1ccccc1)c1ccc(OCCN)cc1` the activity change was -93.8% (active).
For `COc1cccc2sc(N(CCCN(C)C)C(=O)C(c3ccccc3)c3ccccc3)nc12`, the activity change was -104% (active).
For `Cc1nc2ccccc2nc1N/N=C/c1ccc(O)cc1O`, the activity change was 144%.
Work on `Cc1cc(C)c(-c2c(O)c3ccccc3n(C)c2=O)c(C)c1` yielded an activity change of 13%.
`CC1CC(NC(=S)N(C)C)CC(C)(C)C1` (centres undefined) gave an activity change of 31.1%.
Molecule `Cc1c(C(=O)NCC2CC2)sc(=O)n1Cc1cccc(F)c1` has an activity change of -16.4%.
For `Cc1ccc(OCc2nc(C#N)c(N3CCCC3)o2)cc1`, the activity change was -58.3% (active).
With `O=C(CCc1nc2ccccc2c(=O)[nH]1)OCC(=O)c1cccc(Cl)c1` the activity change was 0%.
`C1=C(CCNc2ncnc3c2cnn3-c2ccccc2)CCCC1` showed an activity change of -3.14%.
Molecule `CCN(CC)C(=O)C1=C(C)N(Cc2ccc(F)cc2)C(=O)C(CC(=O)NC2CCCC2)C1` (centres undefined) has an activity change of 3.15%.
For `C[C@@H]1CN([C@H](C)CO)C(=O)CCCn2nncc2CO[C@@H]1CN(C)S(=O)(=O)c1cccc(C#N)c1`, the activity change was 3.99%.
Molecule `COc1ccc(S(=O)(=O)N(C)CC(=O)NCCCN2CCOCC2)cc1Cl` has an activity change of 25.8%.
With `O=C1/C(=C/c2cccs2)CCc2ccccc21` the activity change was -13.1%.
`O=S1(=O)CC(N2CCN(CCO)CC2)CN1Cc1cn(Cc2ccc(Cl)cc2)nn1` (centres undefined) gave an activity change of 0%.
`O=S(=O)(NCCc1ccccn1)c1cc(Cl)cc(Cl)c1O` gave an activity change of 0%.
In the case of `Cc1cc(NC(=O)CCN2CCN(Cc3ccccc3)CC2)ccc1Br`, the activity change is reported as -54% (active).
In the case of `Nc1cccc(OCCCCCOc2cccc(N)c2)c1`, the activity change is reported as -27.6%.
In the case of `CC(NCc1nc2ccccc2n1C)C12CC3CC(CC(C3)C1)C2` (centres undefined), the activity change is reported as -94.3% (active).
Work on `Cc1nn(CCOc2ccccc2)c(=O)n1-c1ccccc1F` yielded an activity change of -5.73%.
For `O=S(=O)(c1ccccc1)c1nc(-c2ccccc2)oc1NCCCN1CCOCC1`, the activity change was “inactive”.
Molecule `O=C(Oc1cccc(C(=S)N2CCOCC2)c1)c1cccc(Cl)c1` has an activity change of -5.21%.
`COCCNC(=O)CSc1nc2sccc2c(=O)n1-c1ccccc1` gave an activity change of 14%.
Molecule `CC(C)Oc1ccc(C2NC(=O)NC2=O)cc1` (centres undefined) has an activity change of 10.2%.
Work on `CC(C)C1CC2=C(C(=O)OC(C)(C)O2)C(c2ccc(F)cc2)O1` (centres undefined) yielded an activity change of 43.5%.
For `O=C1OC[C@@H]2CCCN2C(=O)[C@H](CC(=O)N(CCO)Cc2ccccc2)C/C=C\CC[C@@H]1Cc1ccc(F)cc1`, the activity change was -27.7%.
Molecule `Cc1nc(C(F)(F)F)ccc1C(=O)N1CCC1(C)C(=O)NS(=O)(=O)c1ccc(F)cc1F` (centres undefined) has an activity change of 20.5%.
Work on `CN1CCN(C(=O)c2ccc(NC(=O)c3ccc(Br)o3)cc2)CC1` yielded an activity change of 4.78%.
`Cc1nn(CC(=O)Nc2ccc(F)cc2)c(=O)c2ccccc12` showed an activity change of -1.55%.
Molecule `O=C(Nc1c(Br)cc2c(c1Br)Cc1ccccc1-2)C(F)(F)F` has an activity change of 17.9%.
Work on `CC(=O)Nc1c(-c2ccc(C)cc2)nc2ccc(Cl)cn12` yielded an activity change of 13.6%.
In the case of `Cc1ccc(C)c(NC(CC(=O)c2ccccc2)C(=O)OCC(=O)c2cccs2)c1` (centres undefined), the activity change is reported as 7.47%.
For `COc1ccc(-c2ccc(CN3C(CC(C)C)C(=O)N(Cc4cn(CC5CCCCC5)nn4)CCS3(=O)=O)cc2)cn1` (centres undefined), the activity change was -12.3%.
Molecule `O=S(=O)(/N=C(/Nc1ccccc1)c1ccccc1)c1cccs1` has an activity change of -18.2%.
Molecule `CN1OC[C@@H]2CN(C(=O)c3cccc4ccccc34)[C@H](c3ccc(N4CCCCC4)cc3)C[C@@H]21` has an activity change of -28.3%.
For `COc1ccc(C(=O)CC(=O)c2ccc(C)cc2)c(O)c1`, the activity change was -20.9%.
`C/C(CC(=O)Nc1cccc(F)c1)=N\NC(=O)C(=O)NC1CCCCC1` gave an activity change of -10.5%.
In the case of `Cc1ccc2nc(NC(=O)CSc3nc(=O)n(CCCN(C)C)c4c3CCC4)sc2c1`, the activity change is reported as -21.5%.
With `O=C(COC(=O)c1cc[n+]([O-])cc1)Nc1ccc(Cl)c(C(F)(F)F)c1` the activity change was 14.3%.
Work on `COc1cc(CN2CCNC(=O)C2CC(=O)NCCc2ncccc2C)cc(OC)c1` (centres undefined) yielded an activity change of 16.2%.
Work on `Cn1ncc([N+](=O)[O-])c1C(=O)Nc1cc(Cl)ccc1Cl` yielded an activity change of -5.95%.
For `COCCN(CCOC)S(=O)(=O)c1ccc(/C(O)=C(\C#N)c2nc3ccccc3[nH]2)cc1`, the activity change was -11.3%.
Work on `CCOC(=O)[C@]12CCC=C1N(Cc1ccco1)C(=O)[C@H](CC(=O)N1CCSCC1)C2` yielded an activity change of -5.81%.
`CNC(=O)c1ccsc1NC(=O)c1ccc(S(=O)(=O)N2CCc3ccccc32)cc1` showed an activity change of -11.5%.
For `Clc1ccc(-n2nnnc2-c2cnc(-c3ccccn3)nc2-c2cccs2)cc1`, the activity change was -21.9%.
For `CCOC(=O)N1CCC(N2Cc3cccc(C(=O)Nc4c(C)cccc4CC)c3C2=O)CC1`, the activity change was -55.1% (active).
`O=C(Cc1ccc(Cl)cc1)c1ccccc1` gave an activity change of -14.1%.
In the case of `CCN(CC)CCn1c2c(c(SCC(=O)Nc3nc4ccccc4s3)nc1=O)CCCC2`, the activity change is reported as -96.2% (active).
For `CCOc1ccc(OCc2cccc(C(=O)N(CC)CC)c2)cc1`, the activity change was 0%.
Work on `COc1cc(NC(=O)c2[nH]cnc2C(N)=O)cc(C(=O)Nc2cccc(C(F)(F)F)c2)c1` yielded an activity change of -16%.
Work on `NNc1cccc(C=Cc2ccccc2)cc1=O` yielded an activity change of -13.4%.
Molecule `COC(=O)c1cc2c(N)c(C(=O)c3ccc(Cl)cc3)sc2nc1C(OC)OC` has an activity change of -7.51%.
`CN(C)CCNC(=O)Nc1cccc(Cl)c1Cl` showed an activity change of 2.19%.
For `Cc1ccc(CN2CC(C(=O)N3CCN(S(=O)(=O)c4ccccc4)CC3)CC2=O)cc1` (centres undefined), the activity change was -19.1%.
In the case of `O=C(/C(=N\O)n1cncn1)c1ccc(Br)cc1Br`, the activity change is reported as -12.3%.
Molecule `CC(=O)Oc1ccc(Cn2c(C)c(C(=O)NCc3ccc(C#N)cc3)sc2=O)cc1` has an activity change of 8.83%.
`CCn1ncc(C2=NOC(C(=O)N3CCN(c4ccccc4)CC3)C2)c1C` (centres undefined) showed an activity change of 3.63%.
`O=C(Nc1ccccc1F)c1ccccc1-c1ccc(C(F)(F)F)cc1` showed an activity change of 9.12%.
With `O=C(CSc1cccc2cccnc12)N/N=C/c1cccnc1` the activity change was -96.5% (active).
With `Cc1nn(-c2ncccn2)c2c1C(=O)CC(C)(C)C2Br` (centres undefined) the activity change was -64.8% (active).
`COc1ccccc1CNC(=O)c1cc(-c2cc(Cl)ccc2C)n[nH]1` showed an activity change of -16.3%.
In the case of `O=C(NCC1CCCO1)c1ccc2ccccc2n1` (centres undefined), the activity change is reported as 3.35%.
Work on `C[C@H]1CN([C@@H](C)CO)C(=O)CCCn2cc(nn2)CO[C@@H]1CN(C)S(=O)(=O)c1ccc(-c2ccccc2)cc1` yielded an activity change of 0%.
For `Cc1cccc(C)c1NC(=O)C(c1cccc2ccccc12)n1c(=O)c(-c2ccco2)nc2ccccc21` (centres undefined), the activity change was 7.42%.
`CC(Sc1ccc(S(=O)(=O)N2CCN(C)CC2)cn1)C(=O)NC1CCCC(C)C1C` (centres undefined) gave an activity change of -7.4%.
In the case of `COc1ccccc1-c1nnc(-c2ccc(F)cc2)o1`, the activity change is reported as 6.31%.
Work on `O=C(COC(=O)c1cc(-c2cccs2)nn1-c1ccccc1)Nc1cc([N+](=O)[O-])ccc1Cl` yielded an activity change of 21.3%.
